Assay results taken from PubChem BioAssay (Tox21).
Results filed as inconclusive are left out. The source holds several records for some structures; these can differ, active in one and inactive in another. Activity calls are given as the source filed them. Unless noted, the call rests on the fitted dose curve; in most records, active means well fitted cell-killing curve with a large enough effect in the repeat runs; inconclusive means weak or mixed curves, or effect the other way; inactive means no such curve, though single readings can be large or run the other way.

What was measured:
[1] = target: Peroxisome proliferator-activated receptor delta (Homo sapiens) (UniProt Q03181); assay: qHTS assay to identify small molecule antagonists of the peroxisome proliferator-activated receptor delta (PPARd) signaling pathway (AID 743215; active means well fitted inhibition curve with a large enough effect in the signal ratio in the repeat runs, not every such curve was filed as active; the % refers to the signal ratio;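 further: cells stimulated with agonist L165041 at 300 nM final during compound exposure; series mostly up to about 62 µM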)
Chain of Peroxisome proliferator-activated receptor delta (Homo sapiens) (Q03181 whole entry, looked up): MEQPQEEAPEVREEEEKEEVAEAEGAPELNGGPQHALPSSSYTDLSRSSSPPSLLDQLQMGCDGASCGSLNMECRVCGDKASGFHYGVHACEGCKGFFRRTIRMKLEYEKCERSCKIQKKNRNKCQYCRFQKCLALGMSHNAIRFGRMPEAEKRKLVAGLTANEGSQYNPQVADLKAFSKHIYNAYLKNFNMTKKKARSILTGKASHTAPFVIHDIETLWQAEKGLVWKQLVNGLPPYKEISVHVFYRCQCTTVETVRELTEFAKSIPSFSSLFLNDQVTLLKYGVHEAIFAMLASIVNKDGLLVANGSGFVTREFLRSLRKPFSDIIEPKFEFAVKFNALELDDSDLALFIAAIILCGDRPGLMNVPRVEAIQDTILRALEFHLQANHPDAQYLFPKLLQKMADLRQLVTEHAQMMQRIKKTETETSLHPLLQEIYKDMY
In short: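 HEK293H GeneBLAzer PPARd UAS-bla reporter cells; cpd + L165041 300 nM final, 17 h 37 C; LiveBLAzer B/G FRET substrate 2 h RT; fluorescence intensity read-out. Antagonist mode.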

[2] = qHTS assay to identify small molecule agonists of the farnesoid-X-receptor (FXR) signaling pathway - cell viability counter screen (AID 743218); further: nearly all actives have a fitted effect of over 45% in size
In short: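 Luminescence from CellTiter-Glo, read after 30 min at RT, reports viability of GeneBLAzer FXR-UAS-bla HEK 293T cells treated 16 h with compounds in the wells used for the beta-lactamase reporter.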

[3] = target: Bile acid receptor (Homo sapiens) (UniProt Q96RI1); assay: qHTS assay to identify small molecule antagonists of the farnesoid-X-receptor (FXR) signaling pathway (AID 743217; active means well fitted inhibition curve with a large enough effect in the signal ratio in the repeat runs, not every such curve was filed as active; the % refers to the signal ratio; further: potency means the concentration at half of the fitted maximal effect)
Chain of Bile acid receptor (Homo sapiens) (Q96RI1 whole entry, looked up): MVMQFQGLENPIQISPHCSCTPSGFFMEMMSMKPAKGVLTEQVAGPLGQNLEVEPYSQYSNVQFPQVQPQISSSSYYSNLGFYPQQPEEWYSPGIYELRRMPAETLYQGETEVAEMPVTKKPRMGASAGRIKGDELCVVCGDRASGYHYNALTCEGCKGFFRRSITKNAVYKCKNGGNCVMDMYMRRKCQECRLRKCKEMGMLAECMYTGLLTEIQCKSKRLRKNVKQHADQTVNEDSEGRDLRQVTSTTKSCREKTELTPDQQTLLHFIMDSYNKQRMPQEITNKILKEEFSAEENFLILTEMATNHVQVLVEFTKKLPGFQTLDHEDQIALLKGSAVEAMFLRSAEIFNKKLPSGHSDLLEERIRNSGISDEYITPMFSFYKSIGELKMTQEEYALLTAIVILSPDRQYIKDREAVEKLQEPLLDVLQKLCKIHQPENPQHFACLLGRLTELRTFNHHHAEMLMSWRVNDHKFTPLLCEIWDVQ
In short: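 Read-out: beta-lactamase FRET fluorescence (LiveBLAzer B/G substrate, 2 h, room temperature) in GeneBLAzer FXR-UAS-bla HEK 293T cells. Compounds were co-dosed with 50 uM chenodeoxycholic acid (final) and incubated 16 h at 37 °C.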

[4] = target: Bile acid receptor (Homo sapiens) (UniProt Q96RI1); assay: qHTS assay to identify small molecule agonists of the farnesoid-X-receptor (FXR) signaling pathway (AID 743220; active means well fitted activation curve with a large enough effect in the signal ratio in the repeat runs, not every such curve was filed as active; the % refers to the signal ratio)
In short: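 FXR-UAS-bla HEK 293T cells carrying a UAS-driven beta-lactamase reporter were plated for 5 h at 37C/5% CO2, then exposed to DMSO-dissolved Tox21 10K compounds for 16 h at 37C. A LiveBLAzer B/G FRET substrate was loaded for 2 h at room temperature before fluorescence reading.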

[5] = qHTS assay to identify small molecule antagonists of the farnesoid-X-receptor (FXR) signaling pathway - cell viability counter screen (AID 743221; active means well fitted cell-killing curve with a large enough effect in the repeat runs, not every such curve was filed as active; further: nearly all actives have a fitted effect of over 50% in size)
In short: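 Cytotoxicity is taken from ATP luminescence (CellTiter-Glo, 30 min, room temperature) in FXR-bla HEK 293T cells previously incubated 16 h at 37 C with compound and chenodeoxycholic acid at 50 uM final.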

[6] = target: Vitamin D3 receptor (Homo sapiens) (UniProt P11473); assay: qHTS assay to identify small molecule agonists of the vitamin D receptor (VDR) signaling pathway (AID 743222; calls by dose curve)
Chain of Vitamin D3 receptor (Homo sapiens) (P11473 whole entry, looked up): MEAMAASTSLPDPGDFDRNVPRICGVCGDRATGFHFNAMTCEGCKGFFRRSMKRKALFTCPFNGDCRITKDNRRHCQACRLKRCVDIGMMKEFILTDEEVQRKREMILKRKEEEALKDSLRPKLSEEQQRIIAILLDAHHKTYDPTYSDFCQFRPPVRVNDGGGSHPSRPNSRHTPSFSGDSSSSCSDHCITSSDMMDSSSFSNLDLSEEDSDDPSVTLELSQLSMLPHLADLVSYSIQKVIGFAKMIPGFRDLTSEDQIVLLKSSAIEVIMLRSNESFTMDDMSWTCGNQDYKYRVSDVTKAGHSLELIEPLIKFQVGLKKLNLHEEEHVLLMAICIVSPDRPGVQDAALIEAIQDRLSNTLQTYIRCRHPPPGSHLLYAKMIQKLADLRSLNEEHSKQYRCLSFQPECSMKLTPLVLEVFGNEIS
In short: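 Beta-lactamase reporter readout (LiveBLAzer B/G FRET, 2 h RT) in VDR-bla cells after 16 h compound treatment at 37C, 5% CO2; cells pre-incubated 4 h before pin transfer of DMSO solutions.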

[7] = target: Vitamin D3 receptor (Homo sapiens) (UniProt P11473); assay: qHTS assay to identify small molecule antagonists of the vitamin D receptor (VDR) signaling pathway (AID 743223; active means well fitted inhibition curve with a large enough effect in the signal ratio in the repeat runs, not every such curve was filed as active; the % refers to the signal ratio)
In short: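 Quantitative HTS in VDR-bla reporter cells stimulated with 1alpha,25-dihydroxyvitamin D3, 3 nM final. Compound exposure 16 h, 37C, 5% CO2. Read-out: beta-lactamase FRET substrate fluorescence, 2 h RT.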

[8] = qHTS assay to identify small molecule agonists of the vitamin D receptor (VDR) signaling pathway - cell viability counter screen (AID 743224); further: nearly all actives have a fitted effect of over 50% in size; further: potency means the concentration at half of the fitted maximal effect
In short: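 Cytotoxicity counter screen: VDR-bla cells, 16 h compound exposure at 37C, 5% CO2; CellTiter-Glo luminescence, 30 min RT, same wells as bla read.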

Measured: Potency

CC(C)c1ccc(O)c(C(C)C)c1
inactive: [1] | [2]

CCCCCCCC/C=C\CCCCCCCC(=O)OCCOC(=O)CCCCCCC/C=C\CCCCCCCC
inactive: [1] | [3] | [4] | [5] | [6] | [7]

O=C1c2c(O)ccc(O)c2C(=O)c2c(NCCNCCO)ccc(NCCNCCO)c21
inactive: [4] | [5]
active: [3] 26.6 µM

CCOC(=O)[C@@](C)(N)Cc1ccc(O)c(O)c1
inactive: [3] | [2] | [4] | [5] | [7]

CCCCCCCCCCCCCOP(=O)(O)O
inactive: [1] | [2] | [5] | [6] | [8]

c1ccc(Nc2cccc3ccccc23)cc1
55.7 µM (active) and inactive: [8]
inactive: [1] | [2] | [5] | [6] | [7]
